In all, about 81,000 sequences were measured (“one-hybrid fitness for binding NBS DNA”: median about -0.1, highest 2% from about 0.36 on). The list comes from a sample in which the highest values are over-represented; it also holds similar and randomly drawn sequences.
B1: Caulobacter ParB omega fusion; a variant is named by its letters at X, in order, B8GW30 (parent)
chain: MESVVVGEPGMSEGRRGLGRGLSALLGEVDAAPAQAPGEQLGGSREAPIEILQRNPDQPRRTFREEDLEDLSNSIREKGVLQPILVRPSPDTAGEYQIVAGERAWRAAQRAGLKTVPIMVRELDDLAVLEIGIIENVQRADLNVLEEALSYKVLMEKFERTQENIAQTIGKSXSHVANXMRLLXLPDEVQSYLVSGELTAXHARAIAAAADPVALAKQIIEGGLSVRETEALARKAPNLSAGKSKGGRPPRVKDTDTQALESDLSSVLGLDVSIDHRGSTGTLTITYATLEQLDDLCNRLTRGI

Variants of: B1
Assay: one-hybrid fitness for binding NBS DNA (the Noc-binding site; scaled: cognate 1, non-cognate 0); higher = stronger binding
Settings: with NBS DNA site
In short: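 In E. coli USO, a HIS3 reporter with its site placed 19 bp from the promoter was used to select Caulobacter ParB variants randomised at four specificity codons. Growth lasted 48 hours at 37°C on histidine-free M9 containing 0.1 mM IPTG and 5 mM 3-AT. Fitness was taken as the log change in variant-to-wild-type read ratio from Illumina sequencing of pre- and post-selection plasmids, rescaled between the non-cognate and cognate sites.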

Row | Variant | one-hybrid fitness for binding NBS DNA
1 | KNRG | ≤ 0.2
2 | RIVS | ≤ 0.2
3 | RIKP | ≤ 0.2
4 | RSKD | ≤ 0.2
5 | RSVS | 0.285
6 | RSKS | 0.567
7 | RIKS | 0.499
8 | RAKH | 0.36
9 | RAVS | 0.239
10 | RAKS | 0.571
11 | HGYR | ≤ 0.2
12 | STVP | ≤ 0.2
13 | PRHI | ≤ 0.2
14 | VTRH | ≤ 0.2
15 | QTNL | 0.214
16 | RDAT | ≤ 0.2
17 | RMAT | 0.426
18 | RLAT | 0.423
19 | RIFT | ≤ 0.2
20 | RLAD | ≤ 0.2
21 | RSAN | ≤ 0.2
22 | RMFT | 0.261
23 | RIAT | 0.376
24 | RMAP | ≤ 0.2

Row | Variant | one-hybrid fitness for binding NBS DNA
25 | RIAD | ≤ 0.2
26 | RSAT | 0.414
27 | RLFT | 0.238
28 | LYNV | ≤ 0.2
29 | GATD | ≤ 0.2
30 | PPMS | ≤ 0.2
31 | HKTC | ≤ 0.2
32 | MLVG | ≤ 0.2
33 | YTRD | ≤ 0.2
34 | RCAV | ≤ 0.2
35 | RAAT | 0.364
36 | RCAT | 0.515
37 | RAFT | 0.242
38 | RFAT | ≤ 0.2
39 | RHFT | 0.245
40 | RHAH | ≤ 0.2
41 | RAAP | ≤ 0.2
42 | RPAT | ≤ 0.2
43 | RHAT | 0.432
44 | TFCI | ≤ 0.2
45 | NDTY | ≤ 0.2
46 | AWHV | ≤ 0.2
47 | HGAR | ≤ 0.2
48 | EIKR | ≤ 0.2

Row | Variant | one-hybrid fitness for binding NBS DNA
49 | WKER | ≤ 0.2
50 | RPQR | ≤ 0.2
51 | RDQR | ≤ 0.2
52 | RSQP | ≤ 0.2
53 | RSQR | 0.44
54 | RCQR | 0.512
55 | RFQR | 0.282
56 | FPQS | ≤ 0.2
57 | RQSN | ≤ 0.2
58 | RQVT | 0.216
59 | RQHK | ≤ 0.2
60 | RQHT | 0.417
61 | RQSS | 0.446
62 | RQKT | 0.63
63 | RQDS | ≤ 0.2
64 | RQKQ | 0.244
65 | RQNH | 0.34
66 | RQSP | ≤ 0.2
67 | RQNS | 0.48
68 | RQHF | ≤ 0.2
69 | SYHE | ≤ 0.2
70 | SRKD | ≤ 0.2
71 | HWGA | ≤ 0.2
72 | RMER | 0.227

Row | Variant | one-hybrid fitness for binding NBS DNA
73 | EGHG | ≤ 0.2
74 | DQTE | ≤ 0.2
75 | MCRV | ≤ 0.2
76 | RQNP | ≤ 0.2
77 | RQCH | ≤ 0.2
78 | RQDT | 0.268
79 | RQNT | 0.53
80 | RQCP | ≤ 0.2
81 | RQFT | 0.204
82 | RQSG | ≤ 0.2
83 | RQAD | ≤ 0.2
84 | RQST | 0.474
85 | RQGT | 0.351
86 | RQCT | 0.382
87 | RQAT | 0.385
88 | SAEQ | ≤ 0.2
89 | SIIG | ≤ 0.2
90 | HRTH | ≤ 0.2
91 | VQPC | ≤ 0.2
92 | RQAS | 0.38
93 | RQRT | 0.615
94 | RQPT | ≤ 0.2
95 | RQFS | 0.206
96 | RQYT | 0.353

Row | Variant | one-hybrid fitness for binding NBS DNA
97 | RQAH | ≤ 0.2
98 | PKKW | ≤ 0.2
99 | TRLN | ≤ 0.2
100 | IGRT | ≤ 0.2
101 | QQYV | ≤ 0.2
102 | QQKV | 0.533
103 | QQFV | ≤ 0.2
104 | QQRV | 0.493
105 | QQVV | ≤ 0.2
106 | QQDV | ≤ 0.2
107 | VRMV | ≤ 0.2
108 | RCAA | 0.234
109 | RCFA | ≤ 0.2
110 | RRAA | 0.664
111 | RRFA | 0.569
112 | RPAA | ≤ 0.2
113 | RSFA | ≤ 0.2
114 | FQVR | ≤ 0.2
115 | TYLE | ≤ 0.2
116 | YVWI | ≤ 0.2
117 | RCTA | 0.238
118 | RCYA | 0.24
119 | RSTA | ≤ 0.2
120 | RCSA | 0.232

Row | Variant | one-hybrid fitness for binding NBS DNA
121 | RRTA | 0.619
122 | RCGA | 0.259
123 | RRSA | 0.605
124 | RRYA | 0.684
125 | RRGA | 0.664
126 | RSYA | ≤ 0.2
127 | RPGA | ≤ 0.2
128 | RSSA | ≤ 0.2
129 | AHHE | ≤ 0.2
130 | WMIS | ≤ 0.2
131 | DNAG | ≤ 0.2
132 | VKPI | ≤ 0.2
133 | VNAV | ≤ 0.2
134 | CCMW | ≤ 0.2
135 | QMGI | ≤ 0.2
136 | TSPL | ≤ 0.2
137 | RQFK | ≤ 0.2
138 | VLYA | ≤ 0.2
139 | QHGK | ≤ 0.2
140 | IVPF | ≤ 0.2
141 | PKES | ≤ 0.2
142 | VFPS | ≤ 0.2
143 | FLQS | ≤ 0.2
144 | QVPL | ≤ 0.2

Row | Variant | one-hybrid fitness for binding NBS DNA
145 | LTRI | ≤ 0.2
146 | GFGY | ≤ 0.2
147 | SVNC | ≤ 0.2
148 | RCCA | 0.268
149 | RPWA | ≤ 0.2
150 | RARA | 0.309
151 | RPCA | ≤ 0.2
152 | RSHA | ≤ 0.2
153 | RRCA | 0.584
154 | RCWA | ≤ 0.2
155 | RRRA | 0.671
156 | RLRA | 0.295
157 | RRWA | 0.546
158 | RCHA | 0.307
159 | RRHA | 0.66
160 | PPGV | ≤ 0.2
161 | IQLC | ≤ 0.2
162 | EVWT | ≤ 0.2
163 | YTCT | ≤ 0.2
164 | YRGS | ≤ 0.2
165 | DVKL | ≤ 0.2
166 | HVRW | ≤ 0.2
167 | NNGC | ≤ 0.2
168 | KTNT | 0.226

Row | Variant | one-hybrid fitness for binding NBS DNA
169 | RCLA | ≤ 0.2
170 | RCIA | ≤ 0.2
171 | RPMA | ≤ 0.2
172 | RCMA | ≤ 0.2
173 | RRPA | 0.282
174 | RRLA | 0.584
175 | RCQA | 0.238
176 | RSQA | ≤ 0.2
177 | RSLA | ≤ 0.2
178 | RRQA | 0.695
179 | RRMA | 0.591
180 | RRIA | 0.552
181 | APCY | ≤ 0.2
182 | TLCF | ≤ 0.2
183 | NTLF | ≤ 0.2
184 | CLPC | ≤ 0.2
185 | DMHR | ≤ 0.2
186 | GSQM | ≤ 0.2
187 | RREA | 0.44
188 | RCEA | ≤ 0.2
189 | RSEA | ≤ 0.2
190 | STQW | ≤ 0.2
191 | SNSF | ≤ 0.2
192 | WTSV | ≤ 0.2

Row | Variant | one-hybrid fitness for binding NBS DNA
193 | QTIQ | ≤ 0.2
194 | QTWQ | ≤ 0.2
195 | QTKQ | 0.568
196 | QTVQ | 0.534
197 | YDNH | ≤ 0.2
198 | MVEY | ≤ 0.2
199 | KRES | 0.264
200 | KRDH | ≤ 0.2
201 | KRAD | ≤ 0.2
202 | KRYS | 0.447
203 | KRHS | 0.464
204 | KRRH | 0.422
205 | KRAS | 0.409
206 | KRHD | ≤ 0.2
207 | KRHN | ≤ 0.2
208 | KRIS | 0.308
209 | KRRP | ≤ 0.2
210 | KRFS | 0.358
211 | GYTL | ≤ 0.2
212 | SSDL | ≤ 0.2
213 | SLMH | ≤ 0.2
214 | HKYA | ≤ 0.2
215 | YCMR | ≤ 0.2
216 | HEIR | ≤ 0.2

Row | Variant | one-hybrid fitness for binding NBS DNA
217 | KRQH | 0.221
218 | KRRN | 0.217
219 | KRSN | ≤ 0.2
220 | KRQN | ≤ 0.2
221 | KRNS | 0.453
222 | KRQS | 0.443
223 | KRSS | 0.421
224 | KRSH | 0.205
225 | KRDS | 0.28
226 | KCRS | 0.216
227 | KRRS | 0.549
228 | KRNH | 0.265
229 | VPML | ≤ 0.2
230 | PIAK | ≤ 0.2
231 | QDVN | ≤ 0.2
232 | APGE | ≤ 0.2
233 | GIHG | ≤ 0.2
234 | KCYL | ≤ 0.2
235 | KRWN | ≤ 0.2
236 | KRCN | ≤ 0.2
237 | KRWS | 0.436
238 | KRWH | ≤ 0.2
239 | KRCS | 0.387
240 | KRCH | ≤ 0.2

Row | Variant | one-hybrid fitness for binding NBS DNA
241 | WTHQ | ≤ 0.2
242 | AAML | ≤ 0.2
243 | VNPF | ≤ 0.2
244 | GHPM | ≤ 0.2
245 | CVHG | ≤ 0.2
246 | RNDT | ≤ 0.2
247 | RNYT | ≤ 0.2
248 | RNRS | 0.491
249 | RNRT | 0.391
250 | RNKT | 0.46
251 | RNVT | ≤ 0.2
252 | RNRP | ≤ 0.2
253 | RNKD | ≤ 0.2
254 | RNYS | ≤ 0.2
255 | YKHS | ≤ 0.2
256 | KGVE | ≤ 0.2
257 | RSGD | ≤ 0.2
258 | RSGN | ≤ 0.2
259 | RLGD | ≤ 0.2
260 | RMGS | 0.461
261 | RIGN | ≤ 0.2
262 | RMGD | ≤ 0.2
263 | RIGS | 0.369
264 | RLGP | ≤ 0.2

Row | Variant | one-hybrid fitness for binding NBS DNA
265 | RLGS | 0.419
266 | RMGP | ≤ 0.2
267 | RSGS | 0.419
268 | RIGP | ≤ 0.2
269 | CRQG | ≤ 0.2
270 | LDLL | ≤ 0.2
271 | AGNM | ≤ 0.2
272 | AITP | ≤ 0.2
273 | AYSK | ≤ 0.2
274 | DEHT | ≤ 0.2
275 | IPES | ≤ 0.2
276 | ERQV | ≤ 0.2
277 | QYAC | ≤ 0.2
278 | KLFS | ≤ 0.2
279 | RHER | 0.235
280 | EADR | ≤ 0.2
281 | KFKV | ≤ 0.2
282 | RHGD | ≤ 0.2
283 | RKGS | 0.576
284 | RAGN | ≤ 0.2
285 | RTGD | ≤ 0.2
286 | RAGD | ≤ 0.2
287 | RKGN | ≤ 0.2
288 | RHGS | 0.368

Row | Variant | one-hybrid fitness for binding NBS DNA
289 | RTGN | ≤ 0.2
290 | RTGS | 0.491
291 | RAGS | 0.466
292 | RHGN | ≤ 0.2
293 | RKGD | ≤ 0.2
294 | LATQ | ≤ 0.2
295 | NNCL | ≤ 0.2
296 | PCCV | ≤ 0.2
297 | VENS | ≤ 0.2
298 | FMGS | ≤ 0.2
299 | DHPH | ≤ 0.2
300 | KDLT | ≤ 0.2
301 | ENHG | ≤ 0.2
302 | NCII | ≤ 0.2
303 | SQRK | ≤ 0.2
304 | MVPG | ≤ 0.2
305 | RCGS | 0.482
306 | RPGS | ≤ 0.2
307 | RFGS | ≤ 0.2
